The record followed here is the supplement of paper PMC6522484.

The structures appear in SMILES notation. ± gives the standard deviation of the averaged measurements.

Assay [1] has as its system DLD1. The experiment in a line: cell viability (CellTiter-Glo) relative to plate median (fraction of plate median); higher = more viable cells. The note with it: 5 µM; treatment time 24 h; reporter: 7TFP. The gist of the method: (§1)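 On parallel plates, a Tecan F500 reader recorded either firefly luciferase or CellTiterGlo luminescence. The plates held colorectal cancer cells stably transduced with lentiviral TCF/Wnt firefly luciferase reporters (7TFP or TCF4/Wnt), seeded in 384-well format and treated 24 h later with library compounds at a final 5 µM for 24 h. Per-well signals were normalised to the plate median (webcellHTS2, additive, no log transformation), and two independent replicates were averaged.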

Another assay relates to HCT116. The assay is described as above. The note with it: 5 µM; treatment time 24 h; reporter: TCF4/Wnt. In a few lines: as §1
In assay [2] the test system is SW480. The description is as above. The note with it: 5 µM; treatment time 24 h; reporter: 7TFP. In a few lines: as §1
The subject of assay [3] is DLD1. Briefly: TCF/Wnt firefly luciferase reporter signal relative to plate median (fraction of plate median); higher = higher Wnt reporter signal. The conditions noted are these: 5 µM; treatment time 24 h; reporter: 7TFP. In a few lines: as §1
Assay [4] concerns SW480. The assay is described as above. The conditions noted are these: 5 µM; treatment time 24 h; reporter: 7TFP. The gist of the method:
as §1

In the case of `COc1cc(C)c2c(=O)cc(-c3ccccc3)oc2c1`, the cell viability with DLD1 [1] was 0.991 ± 0.027; in the assay with HCT116, 0.884 ± 0.083; with SW480 [2] it was 1 ± 0.041. For the same compound, the figures for the “TCF/Wnt firefly luciferase reporter signal” value with DLD1 [3] and with SW480 [4] were 1.18 ± 0.092 and 1.14 ± 0.014, respectively.
For the compound `CC[C@H](/C=C/[C@@H](C)[C@H]1CC[C@H]2[C@@H]3CC=C4C[C@@H](O)CC[C@]4(C)[C@H]3CC[C@]12C)C(C)C`, the cell viability in the assay with DLD1 [1] stood at 1.04 ± 0.096; in the assay with HCT116 it was 1.14 ± 0.14; in the assay on SW480 [2] it was 1.03. For the same compound, the “TCF/Wnt firefly luciferase reporter signal” value turned out to be 1.05 ± 0.014 with DLD1 [3] and 1 ± 0.066 in the assay with SW480 [4].
Taken in the same sequence, the figures for `NC(=O)c1cnccn1` were 0.988 ± 0.045, 0.9595 ± 0.0035, 1.02 ± 0.05, 1.02 ± 0.13 and 0.942 ± 0.083.
Taken in the same sequence, the figures for `CN/C(=N\CCSCc1nc[nH]c1C)NC#N` were 1.04 ± 0.021, 1.12 ± 0.042, 1.04 ± 0.021, 1.12 ± 0.18 and 1.06 ± 0.042.
For `CC(=O)OC1CC[C@@]2(C)C(CC[C@H]3[C@@H]4CC=C(C(C)=O)[C@@]4(C)C(=O)C[C@@H]32)C1` (stereo not given in full), in that order: 1 ± 0.012, 1.05 ± 0.081, 1.04 ± 0.072, 1.08 ± 0.014 and 1.06 ± 0.05.
With `O=C(O)c1ccccc1Nc1ccccc1`, the cell viability in the assay with DLD1 [1] turned out to be 1.08 ± 0.15; in the assay with HCT116, 1.03 ± 0.14; in the assay on SW480 [2], 1.04 ± 0.057. Besides, the “TCF/Wnt firefly luciferase reporter signal” value came out at 1.09 ± 0.099 with DLD1 [3] and 0.911 ± 0.17 with SW480 [4].
Turning to `Cc1c(Cl)cccc1Nc1ccccc1C(=O)O`, the cell viability in the assay with DLD1 [1] was determined as 0.981 ± 0.041; in the assay on HCT116 it was 1.04 ± 0.014; with SW480 [2], 0.914 ± 0.039. For the same compound, the “TCF/Wnt firefly luciferase reporter signal” value with DLD1 [3] came to 0.979 ± 0.12; in the assay with SW480 [4], 0.862 ± 0.022.
Taken in the same sequence, the figures for `O=C(O)c1ccccc1` were 1.06 ± 0.096, 1.02 ± 0.021, 1.02 ± 0.014, 1.12 ± 0.071 and 0.951 ± 0.037.
Taken in the same sequence, the figures for `Cc1cc(/C=C/c2ccc3cc(N(C)C)ccc3[n+]2C)c(C)n1-c1ccccc1` were 0.899 ± 0.057, 0.592 ± 0.17, 0.852 ± 0.08, 0.774 ± 0.1 and 0.588 ± 0.085.
For `C[C@]12CC[C@@H]3c4ccc(OS(=O)(=O)O)cc4CC[C@H]3[C@@H]1CCC2=O`, in that order: 1.03 ± 0.035, 1.12 ± 0.014, 1 ± 0.014, 1.24 ± 0.21 and 1.23 ± 0.028.
Turning to `COc1cc2c(cc1OC)[C@@H]1C(=O)c3ccc4c(c3O[C@@H]1CO2)C=CC(C)(C)O4`, the cell viability in the assay on DLD1 [1] is 1.09 ± 0.021; in the assay on HCT116, 0.79 ± 0.14; in the assay with SW480 [2], 1.02 ± 0.094. Besides, the “TCF/Wnt firefly luciferase reporter signal” value with DLD1 [3] came to 0.9 ± 0.1; in the assay with SW480 [4] it was 0.884.
Taken in the same sequence, the figures for `CO/N=C(\C(=O)N[C@@H]1C(=O)N2C(C(=O)O)=C(CSc3nc(=O)c(O)nn3C)CS[C@H]12)c1csc(N)n1` were 1.06 ± 0.071, 1.06 ± 0.071, 0.98 ± 0.071, 1.1 ± 0.14 and 0.96 ± 0.057.
Taken in the same sequence, the figures for `COc1ccc(CC(=O)c2ccc(O)cc2O)cc1` were 0.962 ± 0.054, 0.955 ± 0.14, 0.995 ± 0.036, 1.13 ± 0.057 and 1.07 ± 0.078.
For `COc1ccc2c(c1)OCc1c-2oc2cc(OC)ccc12`, in that order: 1.05 ± 0.085, 1.01 ± 0.021, 1 ± 0.051, 1.09 ± 0.064 and 1.035 ± 0.0071.
`O=c1cc[nH]c(=S)[nH]1` [Thiouracil]: the cell viability in the assay on DLD1 [1] stood at 1.08 ± 0.17; in the assay on HCT116 it was 1.12 ± 0.11; with SW480 [2], 1.04 ± 0.064. For the same compound, the “TCF/Wnt firefly luciferase reporter signal” value amounted to 0.944 ± 0.093 with DLD1 [3] and 0.8625 ± 0.00071 with SW480 [4].
